# ClpP mod: qHTS Assay for Activators of ClpP | ATP-dependent Clp protease proteolytic subunit (Bacillus subtilis (strain 168)), P80244 | purified B. subtilis ClpP, FRET peptide cleavage, 20 min | Potency, µM (titrated, usually from 57.5 µM), for inactives: at the top dose activity change, negative = active | 1.9% of 340,000 active | AID 651965, 2013; active = well fitted falling curve with a large enough effect; inconclusive = small, poorly fitted or top-dose-only effect; inactive = no such curve, though single readings can be large or run the other way; note: the source files actives as falling curves though it sought activators and does not explain the sign; nearly all actives have a fitted effect of over 65% in size
# Target sequence (P80244 whole entry, looked up): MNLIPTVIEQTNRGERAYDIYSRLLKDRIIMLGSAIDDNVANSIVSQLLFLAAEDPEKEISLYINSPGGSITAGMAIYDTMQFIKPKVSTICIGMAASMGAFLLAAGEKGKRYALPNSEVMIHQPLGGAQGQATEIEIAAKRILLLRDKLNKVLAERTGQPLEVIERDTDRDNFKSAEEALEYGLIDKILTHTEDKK
#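 FRET quenching reversal measured ClpP activation: 10 microg/mL B. subtilis ClpP at pH 8 with the FRET-FV decapeptide, read at 430 nm after 320 nm excitation. The 20-min minus 0-min signal was scaled between DMSO/no-enzyme wells and ADEP (5.8 microM final).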
# GLP1R cytotox: qHTS of GLP-1 Receptor Inverse Agonists: Cytotox Screen | Potency, µM (highest dose often 38.3 µM), inactives show at the top dose activity change, negative = inhibition, usual class: inhibitors | 0.13% of 410,000 active | HEK293 cAMP-luciferase reporter cells, luminescence, 24 h;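 note: loss of luciferase light is scored as toxicity; % is set by controls: 0 for no effect and ±100 for the full control effect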
#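 A 23 nL compound transfer followed 12 hours of cell culture at 37 deg C; exposure then lasted 24 hr. Luciferase assay detection reagent was dispensed and plates read for luminescence after a 12 min room-temperature wait.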
# GLP1R inv ag: qHTS of GLP-1 Receptor Inverse Agonists (Inhibition Mode). HEK293 GLP-1R CRE-luciferase, luminescence, 24 h; GLP-1R form is constitutively active. Potency, µM (top dose mostly 38.3 µM), for inactives: at the top dose activity change, negative = inhibition, most hits filed as inhibitors. 1.6% of 410,000 active; note: % is set by controls: 0 for no effect and ±100 for the full control effect; nearly all actives have a fitted effect of over 55% in size
#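 Cells are plated, allowed 12 hours at 37 deg C, then treated with compounds for 24 hr before luciferase detection reagent is added and luminescence is read after 12 min at room temperature. The HEK293 line carries constitutively active GLP-1R with a cAMP-responsive reporter.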
# GLP-1R agonist: qHTS of GLP-1 Receptor Agonists | Glucagon-like peptide 1 receptor (Homo sapiens), P43220 | HEK293 GLP-1R CRE-luciferase, luminescence, 4-6 h; cells express a hypersensitive GLP-1R form | Potency, µM (highest dose often 45.6 µM), inactives show at the highest dose activation, hits mostly activators | 0.007% of 380,000 active; note: % of control where 0% means no effect
# An asterisk follows results filed as active; i = inactive; ? = inconclusive; . = not tested or not shown. Compounds with a hit are over-represented: about 3.2% of the library has one in this group of screens. Unless noted, calls come from the whole dose curve; as a rule, active = well fitted curve in the direction sought with a large enough effect; inconclusive = small, poorly fitted or top-dose-only effect, or another doubt; inactive = no such curve, though single readings can be large; an effect the other way counts as inactive or inconclusive. Potency is the fitted concentration of half-maximal effect.
SMILES,ClpP mod,GLP1R cytotox,GLP1R inv ag,GLP-1R agonist
c1ccc2c(c1)[nH]c1c(N3CCN(C4CCCCC4)CC3)ncnc12,32µM*,-28%,?,2%
c1ccc(CNCCCNCCCCNCCCNCc2ccccc2)cc1,-1%,?,2.8µM*,-5%
CN(C)c1cc(N/N=C/c2ccc(Cl)cc2)nc(N(C)C)n1,-9%,?,2.5µM*,-1%
Cc1ccc(S(=O)(=O)N(CC(=O)NC2CC2)c2ccc(C)c(Cl)c2)cc1,16µM*,0%,?,-3%
O=c1[nH]c(NNC(=S)NCc2ccccc2)nc2c1C1(CCCCC1)Cc1ccccc1-2,16µM*,-10%,?,-4%
COc1cccc(C(=O)N(Cc2ccccc2)Cc2cc3cc4c(cc3[nH]c2=O)OCCO4)c1,28µM*,-23%,-22%,22%
CCOc1cc(/C=C2\CCC/C(=C\c3cc(Cl)c(O)c(OCC)c3)C2=O)cc(Cl)c1O,1%,11µM*,10µM*,-37%
Cc1cc(C)cc(NC(=O)N2CCN(c3cc(-c4noc(C)n4)ccc3C)CC2)c1,-2%,4%,?,-2%
CCOC(=O)c1cnc2nc(NCc3ccc(OCC)cc3)[nH]n2c1=O,?,7%,17%,.
CCNC(=O)CC1C(=O)N(CC)C(=S)N1NC(=O)c1ccc(Cl)cc1 (centres undefined),-2%,8%,14%,-8%
Nc1ccc[n+](CC(=O)c2ccc(F)cc2)c1,1%,.,.,.
COc1ccc(-c2oc(NC(=O)CSc3nncn3C)c(C#N)c2-c2ccc(OC)cc2)cc1,120%,-36%,1.6µM*,-8%
Cc1cccc(-n2ncc3c(NCCOCCO)ncnc32)c1,4%,5%,3%,.
CCOc1cc(S(=O)(=O)NCCc2ccc(OC)c(OC)c2)c(OCC)cc1-n1cnnn1,-2%,-26%,7%,-2%
Cc1nnc2c3ccccc3nc(Nc3cccc(O)c3)n12,-2%,4%,41%,.
COC(=S)Nc1cccc(C(F)(F)F)c1,.,1%,0%,8%
Cc1ccc(N(CC(=O)Nc2ccccc2C(=O)NCc2ccco2)S(=O)(=O)c2ccccc2)cc1C,22µM*,-6%,?,-17%
CCOC(=O)C1=CN(Cc2cccc(F)c2)S(=O)(=O)NC1c1ccc2ccccc2c1 (centres undefined),-2%,-18%,13µM*,-3%
O=C(N/N=C/c1ccncc1)c1cc2c(ccc3ccccc32)o1,?,5%,0%,-10%
Cc1ccccc1NC(=O)c1sc2nc(N3CCOCC3)c3c(c2c1N)CCCC3,4%,5%,34%,?
CCOC(=O)Cc1cc(=O)n2[nH]c(-c3ccc(C)cc3)cc2n1,?,9%,5%,-5%
COc1ccc(N2C(=O)c3ccccc3NC2c2ccc(OC)c(Cn3nnc4ccccc43)c2)cc1 (centres undefined),32µM*,-15%,3%,15%
CCOC(=O)CNc1c(-c2ccc(Cl)cc2)nc2cnccn12,28µM*,i,0%,2%
COc1cc2[nH]c(=O)n(Cc3ccc(C(=O)NCCCN4CCN(C)CC4)cc3)c(=O)c2cc1OC,25µM*,-1%,-4%,-8%
O=C(CN1CCN(S(=O)(=O)c2ccc(Br)cc2)CC1)Nc1ccc2c(c1)OCCO2,1%,-11%,?,0%
Cc1ccc(NC(=O)CCCc2nnc3n(C)c(=O)c4sccc4n23)cc1C,-1%,-10%,1%,.
CC(C)CNC(=S)Nc1ccc(Oc2ccccc2)cc1,0%,?,11µM*,7%
Cc1ccc(-c2cc(C(F)(F)F)n3nc(C(=O)Nc4sc5c(c4C#N)CCC(C)C5)cc3n2)cc1 (centres undefined),1%,-14%,-1%,.
CCOC(=O)c1cccc(NC(=O)Cn2c(=O)nc(-c3ccccc3)c3ccccc32)c1,-2%,-11%,5%,.
Cc1cc(C)n(C(=O)c2ccc(NC(=O)C3COc4ccccc4O3)cc2)n1 (centres undefined),35µM*,-9%,0%,-7%

# High-throughput results deposited in PubChem BioAssay by National Center for Advancing Translational Sciences (NCATS).
